Laboratory results reported in PubChem BioAssay.
Active and inactive are the calls of the source. Unless noted, the rule behind the calls is not given here.

How the values were obtained:
[1] = HepG2 liver cancer cell viability effects, profiling panel, resazurin fluorescence, 24 h, PK04 Diversity Set (AID 1172); conditions: higher = more signal; note: test concentration not given here
[2] = basal S. cerevisiae growth modulation, no modifier, primary screen, OD600, strain BY4716, 24 h, basal condition (AID 1173); conditions: OD600, 24 h, higher = more signal, called active from +8 up or from −8 down
[3] = MM1S myeloma cell viability, profiling panel, resazurin fluorescence, basal, 24 h, PK04 Diversity Set (AID 1174); conditions: higher = more signal, called active from +8 up or from −8 down;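 note: MM1S multiple myeloma cell line; test concentration not given here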
[4] = target: Dihydroorotate dehydrogenase (quinone), mitochondrial (Plasmodium falciparum (isolate 3D7)) (UniProt Q08210); experiment: PfDHODH enzyme inhibitors, primary screen, biochemical, C-terminal His tag, absorbance 600 nm (AID 1175); conditions: DCIP absorbance 600 nm, higher = more signal, called active from +8 up or from −8 down;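 note: recombinant parasite enzyme with a five histidine tag at its C terminus; test concentration not given here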
Dihydroorotate dehydrogenase (quinone), mitochondrial (Plasmodium falciparum (isolate 3D7)), sequence (Q08210 whole entry, looked up): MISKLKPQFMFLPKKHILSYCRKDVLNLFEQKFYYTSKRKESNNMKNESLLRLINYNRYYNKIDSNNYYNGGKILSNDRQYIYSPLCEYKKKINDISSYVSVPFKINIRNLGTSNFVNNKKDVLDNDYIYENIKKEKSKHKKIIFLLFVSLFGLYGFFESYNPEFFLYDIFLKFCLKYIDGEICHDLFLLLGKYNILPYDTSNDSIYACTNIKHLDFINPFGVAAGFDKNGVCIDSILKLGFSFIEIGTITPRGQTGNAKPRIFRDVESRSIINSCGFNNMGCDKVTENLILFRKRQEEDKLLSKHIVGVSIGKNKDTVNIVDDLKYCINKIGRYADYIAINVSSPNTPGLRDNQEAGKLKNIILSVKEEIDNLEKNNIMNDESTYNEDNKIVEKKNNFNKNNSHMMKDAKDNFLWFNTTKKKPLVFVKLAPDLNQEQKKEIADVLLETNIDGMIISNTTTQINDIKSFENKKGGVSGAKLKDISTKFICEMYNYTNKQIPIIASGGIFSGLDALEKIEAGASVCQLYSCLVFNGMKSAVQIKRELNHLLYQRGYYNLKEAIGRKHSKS

[5] = P. aeruginosa biofilm formation inhibitors, primary screen, strain PAO1, LB-PBS medium, absorbance 600 nm (AID 1176); note: test concentration not given here; conditions: P. aeruginosa PAO1 growth/biofilm, A600, 12 h; higher = more signal
[6] = S. cerevisiae RM11-1a growth modifiers, primary screen, strain RM11-1a, OD600, basal, 24 h (AID 1177); conditions: OD600, 24 h, higher = more signal, called active from +8 up or from −8 down;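 note: cultures grown under basal conditions with no added stressor; test concentration not given here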
[7] = E. coli acrAB mutant growth effects, primary screen, E. coli filamentation inducers, strain DRC39, OD650, 24 h (AID 1178); conditions: higher = more signal, called active from +8 up or from −8 down;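 note: growth measured as culture turbidity by optical density at 650 nm; test concentration not given here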
[8] = E. coli acrAB mutant growth effects, primary screen, E. coli filamentation inducers, strain DRC39, OD650, 48 h (AID 1179);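 note: screen aims at cell division blockers that make cells filament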; conditions: E. coli DRC39 delta-acrAB growth, higher = more signal, called active from +8 up or from −8 down
[9] = RPMI8226 myeloma cell viability, profiling panel, resazurin fluorescence, basal, 24 h, PK04 Diversity Set (AID 1180); conditions: higher = more signal;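 note: RPMI8826 multiple myeloma cell line at 5000 cells per well; test concentration not given here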
[10] = target: E3 ubiquitin-protein ligase XIAP (Homo sapiens) (UniProt P98170); experiment: XIAP binders, primary screen, biophysical, small-molecule microarray, fluorescence 635 nm (AID 1181); conditions: small-molecule microarray binding, higher = more signal;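 note: score merges 667 nm emission and signal to noise over triplicate slides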
E3 ubiquitin-protein ligase XIAP (Homo sapiens), sequence (P98170 whole entry, looked up): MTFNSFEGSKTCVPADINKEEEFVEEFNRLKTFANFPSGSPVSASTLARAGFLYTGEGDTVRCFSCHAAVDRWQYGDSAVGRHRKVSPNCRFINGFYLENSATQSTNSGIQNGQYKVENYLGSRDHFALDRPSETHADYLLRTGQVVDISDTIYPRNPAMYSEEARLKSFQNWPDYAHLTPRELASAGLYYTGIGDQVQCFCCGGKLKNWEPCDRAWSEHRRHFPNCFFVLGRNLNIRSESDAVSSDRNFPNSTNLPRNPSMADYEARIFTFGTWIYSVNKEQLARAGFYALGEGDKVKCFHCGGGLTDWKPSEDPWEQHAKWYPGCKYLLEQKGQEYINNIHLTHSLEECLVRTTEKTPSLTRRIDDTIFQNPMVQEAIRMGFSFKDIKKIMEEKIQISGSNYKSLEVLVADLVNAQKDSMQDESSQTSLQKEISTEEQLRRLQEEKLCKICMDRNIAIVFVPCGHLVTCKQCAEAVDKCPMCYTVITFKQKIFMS

SMILES | z-score [1] | z-score [2] | z-score [3] | composite z-score [4] | z-score [5] | z-score [6] | z-score [7] | z-score [8] | z-score [9] | composite z-score [10]
CCOC(=O)C1=CC[C@@H](c2ccccc2)N(S(=O)(=O)c2ccc(C)cc2)[C@H]1C#N | 0.145 | -0.134 (inactive) | -1.08 (inactive) | -3.15 (inactive) | 0.518 (inactive) | 0.0553 (inactive) | -1.01 (inactive) | 0.27 (inactive) | -0.99 | 0.129
C=CCOC(=O)[C@@H]1[C@H]2C(=O)O[C@H](c3ccccc3)[C@H](c3ccccc3)N2[C@H](c2ccc(OCCOC(=O)[C@H]3C[C@H]4C(=O)NCC(=O)N4[C@H]3c3ccc(O)cc3)cc2)[C@@]12C(=O)Nc1ccc(I)cc12 | -0.675 | 2.01 (inactive) | -0.349 (inactive) | -1.14 (inactive) | 3.08 (inactive) | 1.28 (inactive) | -0.0185 (inactive) | -0.282 (inactive) | -0.331 | -0.0669
COCCOC(=O)N1C(=O)[C@@]2(c3cc(C#CC4=CCCCC4)ccc31)[C@H](C(=O)N1CCc3cc(OC)c(OC)cc3C1)[C@H]1C(=O)O[C@H](c3ccccc3)[C@H](c3ccccc3)N1[C@@H]2c1ccc(O)cc1 | -0.03 | 0.935 (inactive) | -0.0713 (inactive) | 0.0434 (inactive) | 0.802 (inactive) | 2.23 (inactive) | -0.724 (inactive) | -0.169 (inactive) | 0.485 | 0.072
Cc1ccc(S[C@]2(C(=O)NCCCN(C)C)CC(=O)N(Cc3ccccc3Cl)[C@@H]2c2ccc(CO)cc2I)cc1 | -0.0565 | -2.11 (inactive) | -2.51 (inactive) | 0.648 (inactive) | -0.833 (inactive) | 0.995 (inactive) | 0.165 (inactive) | -0.352 (inactive) | -1.5 | -0.133
CN(C)C(=O)[C@]1(Cc2ccccc2CN=[N+]=[N-])N=C(c2ccc(OCCCO)cc2)O[C@@H]1c1ccccc1N=[N+]=[N-] | 0.142 | -0.0107 (inactive) | -1.54 (inactive) | -0.607 (inactive) | 0.0533 (inactive) | 1.37 (inactive) | 0.377 (inactive) | 0.529 (inactive) | -1.63 | 0.181
COc1ccccc1CN1C(=O)c2ccccc2[C@@H](C(=O)NCCCN(C)C)[C@@H]1c1ccc(CO)cc1 | 0.619 | -1.37 (inactive) | 1.22 (inactive) | 0.0824 (inactive) | 0.292 (inactive) | -0.942 (inactive) | 0.65 (inactive) | 1.37 (inactive) | 1.09 | -0.0426
